RecA splice inh: inhibitors of M. tuberculosis RecA intein splicing. cell-free RecA intein splicing, fluorescence. inhibition, % (concentration not given with the values). actives 0.75% (n = 290,000). AID 2221; in the data active means inhibition above about 30%;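 further: 0% = vehicle wells and 100% = reference inhibitor control wells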
Mtb FBA inh: inhibits M. tuberculosis FBA enzyme; P9WQA3; purified M. tuberculosis FBA, fluorescence read-out; inhibition, % at 1 µM; actives 2.3% (n = 360,000);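 further: 0% = vehicle and 100% = reference inhibitor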
Target sequence (P9WQA3 whole entry, looked up): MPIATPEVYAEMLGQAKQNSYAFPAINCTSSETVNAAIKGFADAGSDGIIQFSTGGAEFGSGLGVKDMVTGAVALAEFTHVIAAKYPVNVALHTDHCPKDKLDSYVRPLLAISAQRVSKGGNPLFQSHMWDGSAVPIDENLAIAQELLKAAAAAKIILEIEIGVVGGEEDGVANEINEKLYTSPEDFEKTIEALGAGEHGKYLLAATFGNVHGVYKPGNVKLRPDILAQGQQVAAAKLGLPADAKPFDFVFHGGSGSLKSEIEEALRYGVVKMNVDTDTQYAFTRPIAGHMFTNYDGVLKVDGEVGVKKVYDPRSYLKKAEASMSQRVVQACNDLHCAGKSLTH
GDH-TPI counter-1: GDH-TPI coupled enzyme inhibition counter-screen; actives 1.2% (n = 360,000); GDH-TPI coupled enzyme counterscreen, NADH absorbance; inhibition, % at 4.8 µM; in the data active means inhibition above about 30%;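 further: 0% = DMSO wells and 100% = wells lacking the enzyme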
Rv3671c inh: inhibits the M. tuberculosis serine protease Rv3671c. inhibition, % at 5.96 µM. actives 0.048% (n = 320,000). P9WHR9. AID 2606; in the data active means inhibition above about 38%;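 further: extracellular domain of Rv3671c used as enzyme; 0% = enzyme with DMSO and 100% = no enzyme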
Mtb UGM inh: Mtb UDP-galactopyranose mutase inhibition | P9WIQ1 | purified UGM, fluorescence polarization probe displacement | inhibition, % at 10 µM | actives 0.06% (n = 320,000) | AID 504406; in the data active means inhibition above about 10%, passing the limit was not always enough
BH1578 lux ind: inducers of Vibrio cholerae quorum light production without autoinducers; V. cholerae BH1578 lux reporter, luminescence, 6 h; activation, % at 18.7 µM; actives 0.16% (n = 350,000); AID 588436; in the data active means activation mostly above about 9.7%, no sharp cut-off
Mtb FBA confirm: confirmation of M. tuberculosis fructose-bisphosphate aldolase inhibitors | purified M. tuberculosis FBA, fluorescence read-out | AID 651616 | inhibition, % at 1 µM | actives 78% (n = 5,600) | shares compounds with Mtb FBA inh;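 further: 0% = vehicle wells and 100% = reference inhibitor wells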
GDH-TPI counter-2: GDH-TPI inhibition counter-screen for FBA inhibitors; actives 81% (n = 5,600); GDH-TPI coupled enzyme counterscreen, fluorescence; inhibition, % at 1 µM; shares compounds with Mtb FBA inh; in the data active means inhibition above about 10%
An asterisk follows results filed as active. The list is not random: actives were taken first. Their share in the collection is about 4.1%. Unless noted, no stated cut-off is given here; in the data, active means inhibition above about 27%; inactive means the rest.

What do the screens show for `O=C(CCN1C(=O)c2ccccc2C1=O)Oc1ccc2ccccc2c1`?
RecA splice inh: 5.1; Mtb FBA inh: 4.8; GDH-TPI counter-1: 9.7; Rv3671c inh: -9.6; Mtb UGM inh: -1.7; BH1578 lux ind: -0.4

Results for Cc1csc2nc3ccccc3c(=O)n12 ?
RecA splice inh: -0.8; Mtb FBA inh: 39.4*; GDH-TPI counter-1: 13.0; Rv3671c inh: 6.2; Mtb UGM inh: 0.0; Mtb FBA confirm: 66.7*; GDH-TPI counter-2: 37.9*

Results for COc1ccc(OC)c(/C=N/NC(=O)CSc2cc(C)nc3c(OC)cccc23)c1 ?
RecA splice inh: 11.7; Mtb FBA inh: 29.7*; GDH-TPI counter-1: 9.5; Rv3671c inh: -0.2; Mtb UGM inh: 1.8; BH1578 lux ind: -0.2; Mtb FBA confirm: 49.7*; GDH-TPI counter-2: 35.3*

Results for CCOC(=O)C1CCN(C(=O)c2sc3ncn(CC(=O)N4CCCCC4)c(=O)c3c2C)CC1 ?
Mtb FBA inh: -1.4; GDH-TPI counter-1: 7.1; BH1578 lux ind: -1.2

How did Cc1ccc(-c2nc3ncccn3c2Nc2ccc3c(c2)OCCO3)cc1 do in these assays?
RecA splice inh: -1.8; Mtb FBA inh: -3.4; GDH-TPI counter-1: 6.2; Rv3671c inh: 6.9; Mtb UGM inh: 0.4; BH1578 lux ind: -2.2

Results for COC(=O)CN(c1ccccn1)S(=O)(=O)c1ccccc1 ?
RecA splice inh: -0.6; Mtb FBA inh: 37.5*; GDH-TPI counter-1: 16.7; Rv3671c inh: 4.2; Mtb UGM inh: -0.9; BH1578 lux ind: inactive; Mtb FBA confirm: 115.4*; GDH-TPI counter-2: 100.4*

How did O=C(O)CN1C(=O)/C(=C/c2ccccc2Br)Oc2ccccc21 do in these assays?
RecA splice inh: -6.5; Mtb FBA inh: 83.1*; GDH-TPI counter-1: 8.2; Rv3671c inh: 3.3; Mtb UGM inh: 0.0; BH1578 lux ind: -0.6; Mtb FBA confirm: -4.9; GDH-TPI counter-2: -5.1

How did COc1ccccc1-c1nc(C(N)=O)c2[nH]c(=O)n(-c3cccc(C)c3)c2n1 do in these assays?
RecA splice inh: 0.5; Mtb FBA inh: 48.4*; GDH-TPI counter-1: 29.1; Rv3671c inh: 4.8; Mtb UGM inh: -4.2; BH1578 lux ind: -0.4; Mtb FBA confirm: active; GDH-TPI counter-2: 194.8*

How did O=C(CN1C(=O)c2cccc3cccc1c23)NCC1CCCO1 (stereo unspecified) do in these assays?
RecA splice inh: -9.8; Mtb FBA inh: 5.2; GDH-TPI counter-1: 7.6; Rv3671c inh: 6.3; Mtb UGM inh: 0.7; BH1578 lux ind: -2.3

What do the screens show for `Cc1ccc(-c2cc(C(F)F)nc(N3CCOCC3)n2)cc1`?
RecA splice inh: 6.3; Mtb FBA inh: 5.0; GDH-TPI counter-1: -2.5; Rv3671c inh: -0.7; Mtb UGM inh: -3.0; BH1578 lux ind: -0.2

What do the screens show for `O=C(NC1CCS(=O)(=O)C1)c1ccc(-c2ccc(Br)cc2)o1` (stereo unspecified)?
RecA splice inh: 0.8; Mtb FBA inh: 41.7*; GDH-TPI counter-1: 2.4; Rv3671c inh: 10.6; Mtb UGM inh: 0.2; BH1578 lux ind: 5.9; Mtb FBA confirm: 24.8; GDH-TPI counter-2: 16.8*

What do the screens show for `COc1cccc(-c2c(-c3cc(OC)cc(OC)c3)n(C)c3ccc(-c4cnc(OC)nc4)cc23)c1`?
Mtb FBA inh: 3.9; GDH-TPI counter-1: -5.9; Rv3671c inh: 5.7; Mtb UGM inh: 0.4; BH1578 lux ind: inactive

What do the screens show for `Cc1ccc(C(=O)NC2CC(C)(C)NC(C)(C)C2)cc1`?
Mtb FBA inh: 2.0; GDH-TPI counter-1: 3.4; Rv3671c inh: 0.1; Mtb UGM inh: 3.1; BH1578 lux ind: -0.3

How did CC(OC(=O)C1CCCC1)C(=O)Nc1ccc(C(N)=O)cc1 (stereo unspecified) do in these assays?
Mtb FBA inh: -0.1; GDH-TPI counter-1: 13.7; Rv3671c inh: 6.4; Mtb UGM inh: -1.1; BH1578 lux ind: -1.8

Results for CC(O)(c1cccc(F)c1)c1nc(-c2ccc(S(C)(=O)=O)cc2)cs1 (stereo unspecified) ?
Mtb FBA inh: -2.5; GDH-TPI counter-1: 1.8; BH1578 lux ind: 1.3

Results for O=C(CNS(=O)(=O)c1ccc(Br)cc1)NCc1ccncc1 ?
RecA splice inh: 0.3; Mtb FBA inh: 1.0; GDH-TPI counter-1: -3.0; Rv3671c inh: 7.9; Mtb UGM inh: -3.2; BH1578 lux ind: -0.4

How did COCc1cc(=O)n2[nH]c(C)nc2n1 do in these assays?
RecA splice inh: 1.9; Mtb FBA inh: 0.9; GDH-TPI counter-1: 1.0; Rv3671c inh: -6.0; Mtb UGM inh: 0.4; BH1578 lux ind: -0.2

What do the screens show for `COc1cc(-c2cc3nc(NCc4cccc(Cl)c4)ccn3n2)cc(OC)c1OC`?
Mtb FBA inh: 15.0; GDH-TPI counter-1: 3.1; BH1578 lux ind: inactive

Results for COc1ccc(N2C(=O)c3ccccc3NC2(C)C)cc1 ?
RecA splice inh: -1.3; Mtb FBA inh: 25.1; GDH-TPI counter-1: 1.3; Rv3671c inh: -1.1; Mtb UGM inh: -1.7; BH1578 lux ind: -0.4

How did O=C(Nc1ccccc1Cl)C(=O)c1cn(CC(=O)N2CCOCC2)c2ccccc12 do in these assays?
RecA splice inh: 1.7; Mtb FBA inh: 0.3; GDH-TPI counter-1: 25.8; Rv3671c inh: -63.5; Mtb UGM inh: 1.4; BH1578 lux ind: inactive

What do the screens show for `CCOc1nc(-c2ccc(OC)cc2)ccc1-c1noc(C)n1`?
RecA splice inh: -4.9; Mtb FBA inh: 76.2*; GDH-TPI counter-1: 8.9; Rv3671c inh: -8.8; Mtb UGM inh: -3.5; BH1578 lux ind: inactive; Mtb FBA confirm: 91.7*; GDH-TPI counter-2: 77.6*

What do the screens show for `CC1=C(C#N)C(c2cccnc2)C2=C(CCCC2=O)N1` (stereo unspecified)?
Mtb FBA inh: 33.9*; GDH-TPI counter-1: 4.0; Rv3671c inh: -1.8; Mtb UGM inh: -0.6; BH1578 lux ind: -0.9; Mtb FBA confirm: 127.5*; GDH-TPI counter-2: 99.5*

Results for COc1ccc(NC(=O)C2Cc3c(-c4cccc(NC(C)=O)c4)ccnc3O2)cc1 (stereo unspecified) ?
Mtb FBA inh: -0.5; GDH-TPI counter-1: -4.6; BH1578 lux ind: -0.3

How did CCOC(=O)CCc1c(C)c2ccc(OCC(=O)N(CC)CC)c(C)c2oc1=O do in these assays?
RecA splice inh: 0.0; Mtb FBA inh: 75.8*; GDH-TPI counter-1: -0.3; Rv3671c inh: 3.9; Mtb UGM inh: -1.6; BH1578 lux ind: -0.3; Mtb FBA confirm: 18.0; GDH-TPI counter-2: 19.8*

Results for CCOc1ccc2oc(C(=O)OC(C(=O)NC(N)=O)C(C)C)c(C)c2c1 (stereo unspecified) ?
RecA splice inh: -2.1; Mtb FBA inh: 39.6*; GDH-TPI counter-1: 12.1; Rv3671c inh: 15.9; Mtb UGM inh: 0.8; BH1578 lux ind: -0.3; Mtb FBA confirm: active; GDH-TPI counter-2: active

Results for COC(=O)c1ccc(C(=O)OC)c(NC(=S)N2CCN(C(=O)C3CCCO3)CC2)c1 (stereo unspecified) ?
Mtb FBA inh: 28.2*; GDH-TPI counter-1: -4.2; Rv3671c inh: 4.2; Mtb UGM inh: 0.3; BH1578 lux ind: 0.7; Mtb FBA confirm: 113.0*; GDH-TPI counter-2: 89.2*
